The text below walks through data of PMC4336329 (PLoS ONE, 2015).

Each structure is given as a SMILES string. Out of some 310,000 compounds screened, about 14,000 (4.5%) showed an effect of 50% or more. The effect is printed as a negative number. The full list was thinned out, with strong results kept by preference.
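Note: peak tail current of the secondary pulse compared with the same well before compound.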

In the assay the target is human ether-à-go-go-related gene (hERG) potassium channel (human, UniProt Q12809). Briefly: primary screen, population patch clamp on CHO cells stably expressing hERG; higher = less effect of the substance.
Sequence of human ether-à-go-go-related gene (hERG) potassium channel (Q12809 whole entry, looked up): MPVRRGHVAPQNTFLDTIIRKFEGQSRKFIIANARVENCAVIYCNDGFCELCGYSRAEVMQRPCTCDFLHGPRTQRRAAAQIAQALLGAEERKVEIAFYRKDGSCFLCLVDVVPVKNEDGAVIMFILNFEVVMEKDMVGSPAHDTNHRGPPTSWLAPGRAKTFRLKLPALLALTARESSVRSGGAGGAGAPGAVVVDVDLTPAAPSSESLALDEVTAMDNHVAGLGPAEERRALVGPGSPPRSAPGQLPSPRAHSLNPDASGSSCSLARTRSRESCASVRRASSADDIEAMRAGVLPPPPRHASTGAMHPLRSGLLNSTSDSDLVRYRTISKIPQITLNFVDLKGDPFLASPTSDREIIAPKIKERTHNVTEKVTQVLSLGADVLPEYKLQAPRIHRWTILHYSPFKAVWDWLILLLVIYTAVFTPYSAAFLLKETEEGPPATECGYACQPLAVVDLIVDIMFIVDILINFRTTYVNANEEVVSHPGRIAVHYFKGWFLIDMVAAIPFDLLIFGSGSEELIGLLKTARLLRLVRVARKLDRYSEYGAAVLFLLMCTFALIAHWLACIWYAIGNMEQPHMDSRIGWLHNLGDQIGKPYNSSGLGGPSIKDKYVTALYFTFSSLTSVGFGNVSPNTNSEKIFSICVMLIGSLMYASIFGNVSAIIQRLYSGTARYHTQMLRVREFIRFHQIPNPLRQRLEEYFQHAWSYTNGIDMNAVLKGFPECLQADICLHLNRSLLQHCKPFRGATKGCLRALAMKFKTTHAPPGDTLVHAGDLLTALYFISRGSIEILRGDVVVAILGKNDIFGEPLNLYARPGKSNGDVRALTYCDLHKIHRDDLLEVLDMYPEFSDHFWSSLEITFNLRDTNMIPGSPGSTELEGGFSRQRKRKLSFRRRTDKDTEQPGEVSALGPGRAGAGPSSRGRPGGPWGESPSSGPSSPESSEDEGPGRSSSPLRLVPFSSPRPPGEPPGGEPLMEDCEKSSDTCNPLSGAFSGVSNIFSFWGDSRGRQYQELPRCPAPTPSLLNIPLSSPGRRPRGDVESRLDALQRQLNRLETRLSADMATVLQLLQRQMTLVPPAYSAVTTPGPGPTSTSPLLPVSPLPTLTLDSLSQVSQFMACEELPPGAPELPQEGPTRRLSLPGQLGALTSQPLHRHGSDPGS
Take `CCn1c(=O)c(=O)n(CC)c2cc(S(=O)(=O)Nc3ccc(C)cc3)ccc21`: the “hERG current change (%, negative = inhibition) at 10uM” value was found to be 7.02%.

For `COc1ccc(C(=S)N2CCCC2)cc1C`, the “hERG current change (%, negative = inhibition) at 10uM” value is recorded as 4.72%. As to `NC(=O)c1ccc(NC(=O)CN2CCN(c3ccccc3)CC2)cc1`, the “hERG current change (%, negative = inhibition) at 10uM” value is recorded as 12.6%. On to `CCN(CC)C(=O)CSc1nnnn1-c1ccc(F)c(Cl)c1`, for which the “hERG current change (%, negative = inhibition) at 10uM” value is -3.28%. Regarding `Cn1c(SCC(N)=O)nnc1C1CCN(S(=O)(=O)c2ccccc2C(F)(F)F)CC1`, the “hERG current change (%, negative = inhibition) at 10uM” value was 13.3%. As to `COc1cc(C(=S)N2CCOCC2)cc(OC)c1OC(=O)c1ccc([N+](=O)[O-])cc1[N+](=O)[O-]`, the “hERG current change (%, negative = inhibition) at 10uM” value turned out to be -4.69%. For `CN1CCN(c2ccc(NC(=O)c3ccc(-c4ccccc4F)o3)cc2)CC1`, the “hERG current change (%, negative = inhibition) at 10uM” value is -70%.

With `COCCn1c(SCC(=O)Nc2cccc(S(N)(=O)=O)c2)nc2cc(Cl)ccc2c1=O`, the “hERG current change (%, negative = inhibition) at 10uM” value is -38.8%. Take `CCN(CC)CCCN(C(=O)c1cccc(C)c1)c1nc(-c2ccc(OC)cc2)cs1`: the “hERG current change (%, negative = inhibition) at 10uM” value is reported as -78.2%. For `Cn1c(CN2CCOCC2)nc2cc(NC(=O)COc3ccccc3)ccc21` the value was -0.505%; for `CC1(C)Cc2c(cnn2-c2ccc(F)cc2)C(NC(=O)c2ccoc2)C1` (stereo not drawn), -89.1%; for `Cc1nnc(SCC(=O)Nc2ncc(Cl)cc2Cl)n1Cc1ccccc1`, -15.6%. Regarding `Cn1c(SCC(=O)Nc2ccccc2F)nnc1-c1cccs1`, the “hERG current change (%, negative = inhibition) at 10uM” value is -24.2%.

As for `COc1ccc(CCC(=O)N2CCCC(Nc3ccc(OC)cc3)C2)cc1` (stereo not drawn), the “hERG current change (%, negative = inhibition) at 10uM” value was -6.96%. Consider `COc1cc(OC)cc(C(=O)NNC(=S)Nc2ccccc2OC)c1`, for which the “hERG current change (%, negative = inhibition) at 10uM” value is given as 10.8%.

Take `Cc1c(Cl)cccc1N1C(=O)C2ON(c3ccccc3)C(c3cccnc3)C2C1=O` (stereo not drawn): the “hERG current change (%, negative = inhibition) at 10uM” value is on record as 4.12%. Then `CN(C)CCNc1ccc(-c2nn(C)c(=O)c3ccccc23)cc1[N+](=O)[O-]`, with -1.47%.

As to `COc1ccc(C2(O)CCN(CC(=O)Nc3nc(-c4ccccc4)cs3)CC2)cc1`, the “hERG current change (%, negative = inhibition) at 10uM” value is -10.1%. `O=C(NCc1cccc(OC(F)(F)F)c1)C1CCC(=O)N(Cc2cccc(F)c2)C1` (stereo not drawn): the “hERG current change (%, negative = inhibition) at 10uM” value is reported as -50.1%.

With `Cc1ccc2nc(-c3cccc(NC(=O)c4ccco4)c3)[nH]c2c1`, the “hERG current change (%, negative = inhibition) at 10uM” value was found to be -30.7%. For `CCOC(=O)CSc1nnc(-c2cccc(Cl)c2)n1CC` the value was -3.47%; for `CC(C)Cn1c(N)c(C(=O)COC(=O)C2CC(=O)N(c3ccc4c(c3)OCCO4)C2)c(=O)n(C)c1=O` (stereo not drawn), -52.6%. For `Cc1ccc(C(=O)O)cc1S(=O)(=O)N1CCC(C(=O)O)CC1` the value was -4.77%; for `Cc1ccc2oc(=O)cc(CN3CCC(C)CC3)c2c1`, 10.8%. Consider `CCN1CCN(CCCNC(=O)CCC(=O)N2CC(C)Oc3ccc(C)cc32)CC1` (stereo not drawn), for which the “hERG current change (%, negative = inhibition) at 10uM” value was -12.5%. Regarding `COc1ccccc1NC(=O)CC1C(=O)Nc2c1c(=O)n(C)c(=O)n2C` (stereo not drawn), the “hERG current change (%, negative = inhibition) at 10uM” value came out at 4.88%. Consider `COc1cc([N+](=O)[O-])ccc1NC(=O)NCc1ccccn1`, for which the “hERG current change (%, negative = inhibition) at 10uM” value is listed as 11.7%. In the case of `Cc1ccc(C(=O)OCCOc2cccc(Cl)c2)cc1S(=O)(=O)N1CCOCC1`, the “hERG current change (%, negative = inhibition) at 10uM” value was -12.2%. Turning to `COc1cc2cc(CN(CCCN3CCOCC3)Cc3nnnn3Cc3ccccc3)c(=O)[nH]c2cc1OC`, the “hERG current change (%, negative = inhibition) at 10uM” value is listed as -20.2%. With `CC(C)OCCCn1c(=O)c2ccccc2n2c(CCC(=O)NCc3ccccn3)nnc12`, the “hERG current change (%, negative = inhibition) at 10uM” value was -14.4%. For `CCN(CC)CCn1c(NCc2ccccn2)nc2ccccc21.Cl`, the “hERG current change (%, negative = inhibition) at 10uM” value is -34.4%. For the compound `CCOC(=O)c1nn(C23CC4CC(CC(C4)C2)C3)c2c1C(=O)N(c1ccc(C)cc1)C2=O`, the “hERG current change (%, negative = inhibition) at 10uM” value is given as 20.3%. Then `Cc1ccc(S(=O)(=O)NC2=C(N3CCN(Cc4ccccc4)CC3)C(=O)c3ccccc3C2=O)cc1`, with -16.5%; and `CCOc1ccccc1OCCN1CCC(Cc2ccccc2)CC1.O=C(O)C(=O)O`, with -67.4%.

Turning to `N#Cc1ccc(-c2csc(-c3ccno3)n2)cc1`, the “hERG current change (%, negative = inhibition) at 10uM” value is given as -14.6%. Regarding `OCCC1CN(Cc2cnc(-c3ccc(Cl)cc3)nc2)CCN1C1CCCC1` (stereo not drawn), the “hERG current change (%, negative = inhibition) at 10uM” value was -73.5%.

On to `CCn1cc(CN2CCC(n3nccc3NC(=O)CCOc3ccccc3)CC2)cn1`, for which the “hERG current change (%, negative = inhibition) at 10uM” value is -12.9%.

`Cc1cccc(N(CC(=O)N/N=C/c2ccc(OCC(=O)NCc3ccco3)cc2)S(C)(=O)=O)c1C`: the “hERG current change (%, negative = inhibition) at 10uM” value worked out at 4.14%. For `CC(C)CN1CCC(=O)N([C@H](COc2ccccc2)Cc2ccccc2)CC1`, the “hERG current change (%, negative = inhibition) at 10uM” value was -71.7%. For the compound `COc1ccc(-c2nc(CN3CCC(C(=O)NCC4CCCO4)CC3)c(C)o2)cc1OC` (stereo not drawn), the “hERG current change (%, negative = inhibition) at 10uM” value is recorded as -20.9%. Take `COc1ccc(NC(=O)Nc2cc(C)ccc2F)cc1`: the “hERG current change (%, negative = inhibition) at 10uM” value was found to be 0.822%. Turning to `O=C(NCC1CCCO1)c1ccc(-c2cccc(C(F)(F)F)c2)o1` (stereo not drawn), the “hERG current change (%, negative = inhibition) at 10uM” value was found to be -16.2%. On to `O=C(O)c1cc([N+](=O)[O-])ccc1N1CCC(Cc2ccccc2)CC1`, for which the “hERG current change (%, negative = inhibition) at 10uM” value is on record as -4.42%. As for `COC(=O)C1CCN(Cc2ccc(OCCCN3CCN(c4ccc([N+](=O)[O-])cc4)CC3)cc2)CC1`, the “hERG current change (%, negative = inhibition) at 10uM” value is given as -73.7%. As to `NS(=O)(=O)c1ccc(CCNC(=O)C2CCCN(S(=O)(=O)c3cccnc3)C2)cc1` (stereo not drawn), the “hERG current change (%, negative = inhibition) at 10uM” value was -4.22%. As for `CCN1CCN(Cc2ccc(OC)c(OCc3ccccc3)c2)CC1`, the “hERG current change (%, negative = inhibition) at 10uM” value turned out to be -41.9%.

In the case of `O=C(CCNC(=O)c1ccc(Br)cc1)Nc1cccc(S(=O)(=O)N2CCCCC2)c1`, the “hERG current change (%, negative = inhibition) at 10uM” value is given as -36.1%. Regarding `CC(C)CNc1nc(Oc2ccc(=O)[nH]n2)nc(N2CCOCC2)n1`, the “hERG current change (%, negative = inhibition) at 10uM” value is recorded as 7.99%.

Regarding `CC(C)CNC(=O)/C(C#N)=C1\N=C(NC(=O)c2ccco2)c2ccccc21`, the “hERG current change (%, negative = inhibition) at 10uM” value was -60.4%.

Regarding `Cc1nc(Nc2ccc(C(=O)O)cc2)sc1-c1ccccc1`, the “hERG current change (%, negative = inhibition) at 10uM” value is -76.5%. For `Cc1ccc2oc(C(=O)NCC(c3ccco3)N(C)C)c(C)c2c1` (stereo not drawn) the value was -8.52%; for `Cc1cc2c(c(=O)n1CCN(C)C)C(c1ccccc1Br)C(C#N)=C(N)O2` (stereo not drawn), -26.1%.

Regarding `COc1ccccc1C(=O)NCC(=O)NC(C)CCc1ccccc1` (stereo not drawn), the “hERG current change (%, negative = inhibition) at 10uM” value is 1.99%. For `COc1ccccc1/C=C/C(=O)Nc1nc(N)n(-c2ccccc2)n1` the value was -33.8%; for `Cc1ccc(NC2(C(F)(F)F)N=C(c3ccccc3)NC2=O)nc1` (stereo not drawn), 18.4%. For `Cc1cc[n+](CC(=O)c2ccc(NC(=O)c3ccccc3)cc2)cc1.[Br-]` the value was 2.6%. With `COc1ccccc1CN1CCC(CNS(=O)(=O)c2cc(-c3onc(C)c3C)ccc2OC)CC1`, the “hERG current change (%, negative = inhibition) at 10uM” value is -76.7%.
